The list is not random: actives were taken first. Their share in the collection is about 3%.
Peg3 promoter: reduces Peg3 promoter-driven luciferase expression in HeLa | HeLa PEG-Prom luciferase reporter, luminescence, overnight | inhibition, % at 20 µM | 360,000 tested, 1.7% active | AID 588405;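 active = inhibition of at least 50% at 20 µM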
EWS-Fli block: blocks EWS/Fli oncoprotein-driven transcription. A673 NR0B1-luciferase reporter, viability-normalised. inhibition, % at 12.6 µM. 350,000 tested, 0.67% active. AID 651661;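 active = mean inhibition of at least 50% after viability correction, with every replicate also passing that limit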;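 note: firefly luciferase signal divided by Alamar Blue viability fluorescence both relative to DMSO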
ABHD5-PLIN5 inh: ABHD5-PLIN5 protein interaction inhibition. Q00G26+Q8WTS1. Split G. princeps luciferase complementation, luminescence, 4 h. inhibition, % at 4 µM. 360,000 tested, 0.78% active. AID 602281;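 active = inhibition above the mean inhibition across every tested compound plus 3 SD, cut at about 22% in these data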;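 note: 0% = DMSO only wells and the 100% control is not disclosed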
Target sequence (Q00G26 whole entry, looked up): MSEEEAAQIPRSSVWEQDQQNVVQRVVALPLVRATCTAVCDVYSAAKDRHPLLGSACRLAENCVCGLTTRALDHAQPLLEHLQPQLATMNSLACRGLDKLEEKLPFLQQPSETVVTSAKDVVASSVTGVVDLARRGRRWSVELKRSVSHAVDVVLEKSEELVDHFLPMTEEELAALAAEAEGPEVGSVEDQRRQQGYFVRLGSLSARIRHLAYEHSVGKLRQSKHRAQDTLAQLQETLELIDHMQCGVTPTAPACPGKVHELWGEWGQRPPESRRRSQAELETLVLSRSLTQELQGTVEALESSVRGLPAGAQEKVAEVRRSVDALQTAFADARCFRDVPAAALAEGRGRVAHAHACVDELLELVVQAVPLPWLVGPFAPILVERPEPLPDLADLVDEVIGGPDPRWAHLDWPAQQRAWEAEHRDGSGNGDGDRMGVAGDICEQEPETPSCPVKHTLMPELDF
Target sequence (Q8WTS1 whole entry, looked up): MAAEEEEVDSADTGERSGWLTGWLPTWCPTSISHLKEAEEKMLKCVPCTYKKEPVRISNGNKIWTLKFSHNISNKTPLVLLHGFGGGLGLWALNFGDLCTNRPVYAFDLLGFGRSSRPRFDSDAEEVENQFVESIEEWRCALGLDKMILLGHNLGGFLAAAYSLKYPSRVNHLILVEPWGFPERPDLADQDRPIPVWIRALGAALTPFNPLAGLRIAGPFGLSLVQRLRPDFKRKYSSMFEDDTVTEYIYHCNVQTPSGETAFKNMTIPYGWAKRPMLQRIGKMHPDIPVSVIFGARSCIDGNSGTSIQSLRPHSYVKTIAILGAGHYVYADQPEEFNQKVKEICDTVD
PAX8 inh HTS: PAX8 transcriptional activity inhibition; RMG-I TPO-luciferase reporter, SteadyGlo, 24 h; inhibition, % at 12.6 µM; 360,000 tested, 1.2% active; AID 652154;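 active = mean replicate inhibition at least 60% with every replicate also reaching 60%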;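 note: luciferase light reporting Pax8 driven TPO promoter activity; plate controls were median of neutral control wells for no effect and mitoxantrone controls for full effect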
MITF TRPM1 inh: MITF TRPM1 promoter inhibition in SK-MEL-5 cells. inhibition, % at 12.5 µM. SK-MEL-5 TRPM1 promoter luciferase, 24 h. 330,000 tested, 0.83% active. AID 488899;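 active = mean inhibition across replicates of 60% or more, whatever share of single replicates reaches that level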
Shn3 inh set2: Schnurri-3 reporter inhibition in Clone20 osteoblasts; AID 588674; 360,000 tested, 0.52% active; inhibition, % at 12.5 µM; Clone20 osteoblast Shn3 3'UTR firefly luciferase, 24 h;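 active = mean inhibition of at least 75% with every replicate also reaching 75%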;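 note: 0% = median of neutral control wells and 100% = pilot-screen positive control compound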
Active calls of the source: *; . = no result shown; ! = a repeat was not active.

SMILES	Peg3 promoter	EWS-Fli block	ABHD5-PLIN5 inh	PAX8 inh HTS	MITF TRPM1 inh	Shn3 inh set2
COc1ccccc1C#Cc1ccc2c(c1)O[C@@H](CN(C)Cc1ccncc1)[C@H](C)CN([C@H](C)CO)S2(=O)=O	.	38	.	99*	.	.
CCCC(=O)Nc1ccc2c(c1)C(=O)N(C)C[C@H](OC)[C@H](C)CN(C(=O)CN(C)C)[C@@H](C)CO2	.	-1	.	.	.	.
COc1cccc(S(=O)(=O)N2CC[C@@H]3[C@H](CO)Nc4ccc(C5=CCCCC5)cc4[C@@H]32)c1	.	-1	.	91*	.	.
Oc1c(CN2CCCCC2)cc(COCc2ccccc2)c2cccnc12	76*	.	11	64*	88*	92*
CCCc1cc(=O)[nH]c(SCC(=O)c2cc(C)n(CC(F)(F)F)c2C)n1	19	5	-3	3	12	2
COc1ccc(Nc2nc(N3CCCC3)c3ccccc3n2)cc1	60*	.	-1	.	15	87*
C[C@@H]1CCCCO[C@@H](CN(C)C(=O)Nc2ccc3c(c2)OCO3)[C@H](C)CN([C@@H](C)CO)C(=O)c2cc(NC(=O)c3ccncc3)ccc2O1	.	10	.	.	.	.
CO[C@H]1CN(C)C(=O)c2ccc(NC(=O)NC(C)C)cc2OC[C@H](C)N(C(=O)C2CCC2)C[C@H]1C	.	4	.	.	.	.
COc1ccc(-c2ccc([C@H]3[C@@H](CO)N(C(=O)C4CCC4)[C@H]3C#N)cc2)cc1	.	-13	.	-23	.	.
C[C@@H]1CN([C@@H](C)CO)C(=O)c2cc(NS(=O)(=O)c3cn(C)cn3)ccc2O[C@@H]1CN(C)C(=O)Nc1ccc2c(c1)OCO2	.	-14	.	.	.	.
O=C(/C=C/c1cccs1)c1cc(Cl)ccc1O	13	-4	10	-6	-7	-13
COc1ccccc1S(=O)(=O)N(C)C[C@H]1Oc2cc(C#CCC3CCCC3)ccc2S(=O)(=O)N([C@H](C)CO)C[C@H]1C	19	8	13	84*!	.	20
CN(C)C1CCN(Cc2cc(COCc3ccccc3)c3cccnc3c2O)C1 (stereo not drawn)	36	.	10	.	73*	88*
C#CCOCCOCCOCCNc1nc(N2CCOCC2)nc(N2CCN(C(=O)CCCCCCCCCCNC(=O)[C@@H](CCSC)n3cc(CCO)nn3)CC2)n1	23	11	21	5	-16	11
C[C@@H]1CCCCO[C@H](CN(C)C(=O)C2CCCCC2)[C@H](C)CN([C@@H](C)CO)C(=O)c2cc(NS(=O)(=O)c3ccc(Cl)cc3)ccc2O1	.	12	.	76*	.	.
COc1cccc(-c2ccc([C@H]3[C@@H](CO)N4C(=O)CN(C(=O)c5cccnc5)C[C@H]34)cc2)c1	.	-2	.	-10	.	.
CC(=O)N1N=C(c2ccc3ccccc3c2)OC1(C)C	-25	.	-4	-19	-7	-2
CCC(=O)NCc1cc(-c2nn(C)c(=O)c3ccccc23)ccc1C	7	.	-2	-12	0	17
COc1ccc2c3c(n(C)c2c1)[C@H](CO)N(C(=O)Nc1ccc(F)cc1)CC31CCN(C(=O)CC2CC2)CC1	.	4	.	.	.	.
Nc1ccc2ccc(NS(=O)(=O)N3CCCCC3)cc2c1	.	56*	.	3	.	.
CC1CC(Nc2ccccc2)c2ccccc2N1C(=O)c1ccccc1F (stereo not drawn)	26	63*	-4	35	13	31
CCOc1cc2nc3c4ccccc4n(C)c3nc2cc1OCC	-85	-9	-23	-22	-27	-33
C[C@H](CO)N1C[C@H](C)[C@@H](CN(C)C(=O)C2CCC2)Oc2ncc(C#CC3CCCC3)cc2C1=O	.	11	.	.	.	.
CCOc1ccc(/C=C/C(=O)c2ccccc2)cc1OC	-203	.	21	-173	-45	-66
CCN(CC)CCNCC(O)(c1ccc(Cl)cc1)c1ccc(Cl)cc1	-1	17	8	13	4	-1
SMILES	Peg3 promoter	EWS-Fli block	ABHD5-PLIN5 inh	PAX8 inh HTS	MITF TRPM1 inh	Shn3 inh set2
Cc1ccc(-n2nc(C)c(NC(=O)CCl)c2C)cc1C	8	.	2	112*	-30	-56
C[C@H]1CN([C@@H](C)CO)C(=O)c2cc(-c3cccc(F)c3)cnc2O[C@@H]1CN(C)C(=O)C1CCC1	.	4	.	-2	.	.
C[C@H]1CN([C@@H](C)CO)C(=O)c2cccc(NS(=O)(=O)c3cn(C)cn3)c2O[C@@H]1CN(C)Cc1ccc(C(=O)O)cc1	.	-4	.	.	.	.
COc1ccc(NC(=O)Nc2ccc3c(c2)CC(=O)N([C@H](C)CO)C[C@@H](C)[C@@H](CN(C)C(=O)Nc2c(C)noc2C)O3)cc1	.	-3	.	9	.	.
CCCNC(=O)[C@@H]1[C@@H](CO)[C@@H]2Cn3c(ccc(-c4cccc(OC)c4)c3=O)[C@H]1N2CCC	.	0	.	.	.	.
Cc1cc2nc(C)n(CCCNC(=O)Nc3cccc4ccccc34)c2cc1C	3	.	12	9	25	87*
C[C@@H]1CCCCO[C@@H](CN(C)S(=O)(=O)c2cccs2)[C@H](C)CN([C@H](C)CO)C(=O)c2cc(NC(=O)Nc3ccccc3)ccc2O1	.	6	.	32	.	.
CC(C)CCNc1nc(N)c([N+](=O)[O-])c(N2CCCCCC2)n1	20	17	-3	23	13	87*
CC1=C(C(=O)Nc2cccc(F)c2)C(c2ccsc2)C2=C(CC(C)(C)CC2=O)N1 (stereo not drawn)	34	54*	-2	-10	19	-26
CCOc1ccc(Cl)cc1C1=CC(=O)C[C@H](c2ccc(OC)cc2)C1	11	60*	-3	22	19	11
NC(=O)c1ccsc1NC(=O)COC(=O)c1ccc([N+](=O)[O-])o1	16	-5	6	-21	29	2
CCc1ccc(C2C(C#N)=C(N)Oc3cc(N)ccc32)cc1 (stereo not drawn)	50*	3	2	6	-5	-10
COc1cccc(/C=C2/Sc3ccc(C(=O)NCCN4CCCC4)cc3NC2=O)c1	91*	17	7	22	85*	13
Cc1cc(/C=N/n2cnnc2)c(C)n1-c1ccc(OCc2ccc(Cl)cc2Cl)cc1	41	.	-6	.	92*	98*
COc1cccc(C#Cc2c(C=O)n(C)c3ccccc23)c1	-1	-17	-6	85*	8	7
CCN1[C@@H]2c3ccc(-c4ccc(F)cc4)c(=O)n3C[C@@H]2[C@@H](CO)[C@@H]1C(=O)NCc1ccncn1	.	3	.	11	.	.
O=C(C1CCCN(c2ncnc3c2nc2n3CCCCC2)C1)N1CCN(c2cccc(Cl)c2)CC1 (stereo not drawn)	46	.	4	42	1	26
S=C(NCCSCc1ccc(Cl)cc1Cl)Nc1ccccc1	18	.	-8	.	3	-9
O=C(NC1CCCC1)[C@H]1[C@H](CO)[C@H]2Cn3c(cccc3=O)[C@@H]1N2CC1CCCC1	.	8	.	.	.	.
Cc1ccsc1/C=N/NC(=O)c1cc(-c2ccncc2)nc2ccccc12	8	41	2	69*	22	-2

Assay outcomes as filed in PubChem BioAssay.
